# Test results published in PubChem BioAssay (NCATS).
# Results filed as inconclusive are left out. A number with no mark means an inactive call. The call rests on the fitted dose curve; in most records, active means well fitted activation curve with a large enough effect; inconclusive means small, poorly fitted or top-dose-only effect; inactive means no such curve, though single readings can be large or run the other way.
# Target: Cellular tumor antigen p53 (Homo sapiens) (UniProt P04637)
# Assay: Primary qHTS for small molecule compounds that upregulate eGFP-tagged delta133p53alpha (in N-terminal) cells. (AID 2060322);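 further: cells pre-induced with doxycycline then dosed without doxycycline; series mostly up to about 56 µM; 0% = DMSO vehicle and 100% = reference activator; nearly all actives have a fitted effect of over 75% in size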
# Conditions: NCI-H358 eGFP-delta133p53alpha fluorescence, 24 h; activation: hits give high values
# In short: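 NCI-H358 cells pre-induced 24 h with 10 ng/ml doxycycline for eGFP-delta133p53alpha, plated dox-free and exposed 24 h at 37C to titrated compounds. Fixed, Hoechst-stained; gated GFP peak intensity by laser scanning cytometry, normalized to DMSO (0%) and 57.5 uM 5-azacytidine (100%).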
# Cellular tumor antigen p53 (Homo sapiens), sequence (P04637 whole entry, looked up): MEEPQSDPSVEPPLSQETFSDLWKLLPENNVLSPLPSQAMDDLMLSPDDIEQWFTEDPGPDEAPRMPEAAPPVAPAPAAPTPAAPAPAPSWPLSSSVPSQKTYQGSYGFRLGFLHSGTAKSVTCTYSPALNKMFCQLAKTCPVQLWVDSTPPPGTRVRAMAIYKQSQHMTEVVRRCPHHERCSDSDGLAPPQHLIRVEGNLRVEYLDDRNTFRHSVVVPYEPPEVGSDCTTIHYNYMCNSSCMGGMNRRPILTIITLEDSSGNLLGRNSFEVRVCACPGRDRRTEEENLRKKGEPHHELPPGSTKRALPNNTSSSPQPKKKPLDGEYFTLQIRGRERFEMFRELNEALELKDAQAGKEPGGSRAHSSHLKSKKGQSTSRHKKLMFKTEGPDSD
row,Compound,activation [%]
1,CCOC(=O)c1ccc(O)cc1,-12.6
2,NS(=O)(=O)c1cc(C2(O)NC(=O)c3ccccc32)ccc1Cl (stereo not drawn),-33.3
3,NC(=S)N/N=C/c1cccnc1,0.565
4,CC(C)[N+](C)(C)CC(O)COc1cccc2ccccc12 (stereo not drawn),-17.5
5,CC(C)(C)CC(C)(C)c1ccc(O)c(-n2nc3ccccc3n2)c1,-0.565
6,O=C(O)c1ccc(-c2cc3cccnc3c(-c3ccc4nonc4c3)n2)cc1,3.89
7,O=C(Nc1ccc(Cl)c(Cl)c1)C1CC1,-7.53
8,CC(C)NC[C@@H](O)COc1ccc(CC(N)=O)cc1,-20.9
9,CN1CC(=O)NC1=N,-5.08
10,Fc1ccc(C(c2ccc(F)cc2)N2CCNCC2)cc1,-8.47
11,CN1CCC[C@H]1CCO[C@](C)(c1ccccc1)c1ccc(Cl)cc1,16.8
12,CCCCCCCCCCCCCCCCN,-20.1
13,CCOC(=O)C1=C(C)NC(C)=C(C(=O)OCC)C1c1ccccc1/C=C/C(=O)OC(C)(C)C,17.5
14,O=C(C=Cc1ccc(/C=C/C(=O)Nc2ccc(C3=NCCN3)cc2)cc1)Nc1ccc(C2=NCCN2)cc1,-8.95
15,O=C(C1CCCCC1)N1CC(=O)N2CCCc3ccccc3C2C1 (stereo not drawn),4.18
16,O=C(O)Cc1sc(-c2ccccc2)nc1-c1ccc(Cl)cc1,-17.6
17,O=C1c2ccccc2S(=O)(=O)N1CCCCN1CCN(c2ncccn2)CC1,13.4
18,C[C@@H]1[C@H](C)CC[C@]2(C(=O)O)CC[C@]3(C)C(=CC[C@@H]4[C@@]5(C)CC[C@H](O)C(C)(C)[C@H]5CC[C@]43C)[C@@H]12,-12.8
19,Cc1ccccc1N=Nc1ccc(N=Nc2c(O)ccc3ccccc23)c(C)c1,-17.5
20,Oc1c(I)cc(Cl)c2cccnc12,-2.51
21,OCCCc1ccccc1,-6.21
22,CCOC(=O)N[C@@H]1CC[C@@H]2[C@@H](C1)C[C@H]1C(=O)O[C@H](C)[C@H]1[C@@H]2C=Cc1ccc(-c2cccc(F)c2)cn1,8.14
23,CC(C)c1cc2c(cc1S(=O)(=O)O)[C@@]1(C)CCC[C@@](C)(C(=O)O)[C@@H]1CC2,-22
